Eleven molecules from PubChem BioAssay (Tox21) can be followed below.

The nature of test [1]: qHTS assay to identify small molecule antagonists of the vitamin D receptor (VDR) signaling pathway - cell viability counter screen (AID 743225). Further: nearly all actives have a fitted effect of over 50% in size. The gist of the method:
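Luminescent cell viability (CellTiter-Glo) in VDR-bla HEK 293T cells after 16 h compound exposure at 37C in the presence of 3 nM final 1-alpha,25-dihydroxy vitamin D3.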
For orientation: qHTS replaces the single test concentration by a dilution series.

The nature of test [2]: qHTS assay to identify small molecule agonists of the NFkB signaling pathway (AID 1159509; active means well fitted curve in the direction sought with a large enough effect in the signal ratio in the repeat runs, not every such curve was filed as active; the % refers to the signal ratio; further: series mostly up to about 61 µM). The gist of the method: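 After overnight attachment, reporter cells received test compounds, DMSO or positive controls and were incubated 5 hr at 37 C. FRET substrate was then added for 1.5 hr at room temperature before dual-emission fluorescence reading.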
Test [3] can be described thus: qHTS assay to identify small molecule agonists of the NFkB signaling pathway - cell viability counter screen (AID 1159515; calls by dose curve; further: series mostly up to about 61 µM; nearly all actives have a fitted effect of over 55% in size). The gist of the method:
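NFkB-bla ME-180 cells, 2,000/well, plated overnight at 37 C; compound added for 5 hr at 37 C. Viability read in the same wells as the bla reporter, by CellTiter-Glo luminescence after 30 min at room temperature.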

Test [4] is described as follows: qHTS assay to identify small molecule agonists of the endoplasmic reticulum stress response signaling pathway (AID 1159516; active means well fitted activation curve with a large enough effect in the signal ratio in the repeat runs, not every such curve was filed as active; the % refers to the signal ratio). An outline of the steps: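 CellSensor ESRE-bla HeLa cells, 1,500 per well, plated overnight, then exposed to compounds for 5 hr at 37 C. Beta-lactamase reporter read with LiveBLAzer B/G FRET substrate after 2 hr at room temperature, 405 nm excitation, 460 and 530 nm emission.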

A short description of test [5]: qHTS assay to identify small molecule agonists of the endoplasmic reticulum stress response signaling pathway - cell viability counter screen (AID 1159517; calls by dose curve;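 further: HeLa cells carrying an ER stress response element beta-lactamase reporter; series mostly up to about 61 µM; nearly all actives have a fitted effect of over 50% in size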). The gist of the method:
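Luminescence readout: CellTiter-Glo, 30 min RT, same wells as the ESRE-bla reporter read. HeLa ESRE-bla, 1,500 cells/well, o/n 37 C; cpd 5 hr 37 C/5% CO2.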

A short description of test [6]: qHTS assay to identify small molecule antagonists of the retinoid-related orphan receptor gamma (ROR-gamma) signaling pathway - cell viability counter screen (AID 1159520). Further: nearly all actives have a fitted effect of over 50% in size. The gist of the method:
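Tet-on ROR gamma CHO cells (1,000/well) were plated 4 hr, given compounds in DMSO for 2 hr at 37 C, then induced with 1 uM final doxycycline for 16 hr. Viability was read as ATP by CellTiter-Glo luminescence after 30 min.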

Test [7] concerns the target Nuclear receptor ROR-gamma (Homo sapiens) (UniProt P51449). Put plainly: qHTS assay to identify small molecule antagonists of the retinoid-related orphan receptor gamma (ROR-gamma) signaling pathway (AID 1159521; further: nearly all actives have a fitted effect of over 50% in size; further: potency means the concentration at half of the fitted maximal effect). The gist of the method:
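CHO cells expressing RORγ under a TET-on promoter, luciferase under RORE control. Dox 1 uM final, 16 h; compounds added 2 h prior. Luminescence decrease measured.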

Test [8] is described as follows: qHTS assay to identify small molecule agonists of the AP-1 signaling pathway - cell viability counter screen (AID 1159525; calls by dose curve; further: nearly all actives have a fitted effect of over 55% in size). The gist of the method:
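ME-180 AP-1-bla, 2500 cells/well, Opti-MEM + 0.5% dialyzed FBS; overnight 37 °C; cpd 15-pt titration, 5 h 37 °C; CellTiter-Glo 30 min RT; luminescence read; normalised to TOAB and DMSO controls.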

Test [9] in a line: qHTS assay to identify small molecule agonists of the AP-1 signaling pathway (AID 1159526; calls by dose curve).
Test [10] can be described thus: qHTS assay to identify small molecule agonists of the RXR signaling pathway - cell viability counter screen (AID 1159529). Further: nearly all actives have a fitted effect of over 50% in size. Further: potency means the concentration at half of the fitted maximal effect. The gist of the method:
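Same-well viability check after the LiveBLAzer FRET read: CellTiter-Glo added, luminescence measured after 30 min at room temperature. Reporter HEK 293T cells had been treated with compounds for 16 hr following a 5 hr preincubation.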

Test [11] is described as follows: qHTS assay to identify small molecule antagonists of the retinoid acid receptor (RAR) signaling pathway - cell viability counter screen (AID 1159551). Further: nearly all actives have a fitted effect of over 35% in size. The gist of the method:
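C3RL4 RARE-luciferase cells, 1,000/well, incubated overnight, then dosed with compound plus 1 uM retinol (final). After 6 hr at 37 C, viability read by CellTiter-Glo ATP luminescence following 30 min at room temperature.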

Test [12] is described as follows: qHTS assay to identify small molecule antagonists of the retinoic acid receptor (RAR) signaling pathway (AID 1159552; further: nearly all actives have a fitted effect of over 50% in size). The gist of the method:
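Readout: luciferase luminescence, 30 min post-reagent at RT. Setup: C3RL4 RARE reporter cells, compounds plus retinol 1 uM final, 6 hr incubation at 37 C and 5% CO2.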

The nature of test [13]: qHTS assay to identify small molecule agonists of the retinoic acid receptor (RAR) signaling pathway (AID 1159553). Further: potency means the concentration at half of the fitted maximal effect. An outline of the steps: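 C3RL4 RARE-luciferase cells were seeded at 1,000/well and grown overnight at 37 C, then exposed to compounds for 6 hr at 37 C, 5% CO2. Luciferase reagent was added and luminescence was read after 30 min at room temperature.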
The target of test [14] is Retinoic acid receptor RXR-alpha (Homo sapiens) (UniProt P19793). Put plainly: qHTS assay to identify small molecule agonists of the RXR signaling pathway (AID 1159527; calls by dose curve; further: nearly all actives have a fitted effect of over 35% in size). The gist of the method: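 Beta-lactamase reporter assay, agonist format. Engineered HEK 293T line, charcoal-stripped FBS at 2%, overnight (16 hr) exposure, fluorescence at 460 and 530 nm after 405 nm excitation.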

Test [15] can be described thus: qHTS assay to identify small molecule antagonists of the estrogen related receptor (ERR) signaling pathway - cell viability counter screen (AID 1224818). Further: series mostly up to about 46 µM. The gist of the method:
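ERR cells, 2,000 per well, compound added after 6 h and incubated 17.5 h at 37 C. Viability read by CellTiter-Fluor fluorescence after a further 30 min at 37 C.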

Test [16] is described as follows: qHTS assay to identify small molecule agonists of the estrogen related receptor (ERR) signaling pathway (AID 1224820). The gist of the method: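 Quantitative HTS of the LOPAC library used NTP ERR reporter cells treated 18 h at 37 C. Signal is luminescence after One-Glo addition and a 30 min room-temperature incubation.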
Test [17] concerns estrogen-related receptor alpha (ERRalpha) with PGC-1alpha coactivator, human. Put plainly: qHTS assay to identify small molecule antagonists of the estrogen related receptor signaling pathway with the pleiotropic PPARgamma coactivator (PGC) (AID 1224821; calls by dose curve). An outline of the steps: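 Quantitative HTS for antagonism: PGC/ERR cells received compounds after 6 h attachment and were incubated 18 h at 37 C, with luminescence (One-Glo) as the endpoint.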

A short description of test [18]: qHTS assay to identify small molecule antagonists of the estrogen related receptor signaling pathway with the pleiotropic PPARgamma coactivator (PGC) cell viability counter screen (AID 1224822; further: series mostly up to about 46 µM). An outline of the steps:
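PGC/ERR cells rested 6 h, then compound-treated 17.5 h at 37 C. CellTiter-Fluor added for 30 min at 37 C, viability measured by fluorescence intensity.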

Test [19] is described as follows: qHTS assay to identify small molecule agonists of the estrogen related receptor signaling pathway with the pleiotropic PPARgamma coactivator (PGC) (AID 1224823). The gist of the method: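 Cell-based luciferase assay in the NTP-supplied PGC/ERR line, 2,000 cells/well; 18 h compound exposure at 37 C, luminescence after One-Glo.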

Inconclusive results are not listed. A structure can be active in one record and inactive in another. The source made the active and inactive calls. Unless noted, the call rests on the fitted dose curve; in most records, active means well fitted curve in the direction sought with a large enough effect in the repeat runs; inconclusive means weak or mixed curves; inactive means no such curve, though single readings can be large; an effect the other way counts as inactive or inconclusive.

Retinoic acid receptor RXR-alpha (Homo sapiens), sequence (P19793 whole entry, looked up): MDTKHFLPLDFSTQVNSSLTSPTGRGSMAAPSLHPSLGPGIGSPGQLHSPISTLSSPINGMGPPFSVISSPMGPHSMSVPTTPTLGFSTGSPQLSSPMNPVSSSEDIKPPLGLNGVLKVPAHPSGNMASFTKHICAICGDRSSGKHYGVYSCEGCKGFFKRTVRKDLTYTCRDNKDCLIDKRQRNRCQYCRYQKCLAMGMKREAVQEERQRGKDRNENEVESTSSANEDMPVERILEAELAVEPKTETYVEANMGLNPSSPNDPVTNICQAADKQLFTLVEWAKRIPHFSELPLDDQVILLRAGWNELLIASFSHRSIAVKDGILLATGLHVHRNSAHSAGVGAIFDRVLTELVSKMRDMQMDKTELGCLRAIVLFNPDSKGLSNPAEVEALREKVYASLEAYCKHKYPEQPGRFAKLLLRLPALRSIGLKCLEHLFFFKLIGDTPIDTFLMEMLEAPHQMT

`CCc1ccc(C2CCNCC2)cc1`: the Potency result in [1], in test [5], in test [6], in test [7], in test [8] and in test [10] was “inactive” in each case. The Potency entry in [11] and in test [12] was “inactive” throughout. Besides, the outcome in [2], in test [3], in test [4] and in test [9] was inactive.
As to `C=CC1(C)OC(=O)N(c2cc(Cl)cc(Cl)c2)C1=O` (stereo not drawn), the Potency entry in test [1], in test [5], in [6], in [8] and in test [11] was “inactive” each time. The outcome in [2], in test [3], in test [4] and in test [9] was inactive. Further, the Potency in test [7] is 43 µM (active) and inactive; in test [10], 34.5 µM (active) and inactive.
With `CN(C)C1CCCCC1`, the Potency result in test [1], in [5], in test [6], in test [7], in test [8] and in [10] was “inactive” throughout. Moreover, the Potency result in [11], in test [12] and in [13] was “inactive” throughout. Moreover, the outcome in test [2], in test [3], in [4] and in test [9] was inactive.
As for `CCC(C(N)=O)N1CCCC1=O` (stereo not drawn), the Potency result in test [1], in test [5], in test [6], in [7], in test [8] and in test [10] was “inactive” throughout. Besides, the Potency result in [11], in test [12] and in test [13] was “inactive” throughout. The call in [2], in test [3], in test [4] and in test [9] was inactive.
As to `CC(C)[C@]12CC(=O)[C@H](C)[C@H]1C2`, the Potency result in test [1], in test [5], in [6], in test [7], in [14] and in test [10] was “inactive” each time. The Potency entry in [11] and in test [12] was “inactive” each time. Besides, the call in test [2], in test [3], in [4] and in test [9] was inactive.
As to `NNCc1ccccc1`, the Potency result in [1], in [5], in test [6], in test [7], in [8] and in test [10] was “inactive” throughout. Moreover, the Potency entry in test [11] and in test [12] was “inactive” throughout. Further, the call in test [2], in test [3], in test [4] and in [9] was inactive. Further, the Potency in test [13] was 2480 nM (active).
Regarding `c1ccc2c(c1)CCNC2`, the Potency entry in test [1], in [5], in [6], in [7], in test [10] and in [11] was “inactive” each time. Further, the Potency result in test [12] and in test [13] was “inactive” throughout. Also, the molecule was called inactive in test [2], in test [3], in test [4] and in test [9].
For `CC(Cc1ccccc1)NCCCCl` (stereo not drawn), the Potency entry in test [1], in test [5], in test [7], in test [10], in test [11] and in test [12] was “inactive” throughout. Also, the Potency result in test [13] was “inactive”. For the same molecule, the molecule was classed as inactive in test [2], in test [3], in [4] and in [9].
In the case of `COP(=O)(O)OC`, the Potency result in test [1], in test [5], in [7], in test [14], in test [10] and in test [11] was “inactive” throughout. The Potency entry in test [12] is “inactive”. Further, the outcome in test [2], in test [3], in test [4] and in [9] was inactive.
As for `OCC(Cl)CCl` (stereo not drawn), the Potency result in test [1], in test [5], in test [7], in test [8], in test [14] and in test [10] was “inactive” throughout. For the same molecule, the Potency entry in [11] and in test [12] was “inactive” in each case. Further, the molecule was called inactive in test [2], in test [3], in [4] and in [9].
Regarding `Cn1c(CCCC(=O)O)nc2cc(N(CCCl)CCCl)ccc21`, the Potency entry in test [1], in test [5], in test [7], in test [8], in test [14] and in test [10] was “inactive” in each case. Moreover, the Potency result in test [11], in test [12] and in test [13] was “inactive” throughout. Also, the call in test [2], in test [3], in test [4], in test [9], in test [15] and in test [16] was inactive. In addition, the molecule was classed as inactive in test [17], in test [18] and in [19].
